Shown are actives, neighbours in structure and some others; about 2.6% of the full set was active somewhere.
COUP-TFII inh = NR2F2 (human) inhibition, primary screen | AID 686940 | P24468 | inhibition, % at 8.6 µM | hit rate 0.7% among 370,000 | HEK293T NGFI-A luciferase reporter, luminescence;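 active = inhibition above a per-plate cutoff, mean inhibition of test wells between control levels plus 3 SD, cut at about 38% in these data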;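 also: cells cotransfected with COUP-TFII expression vector driving the NGFI-A reporter; 0% = median of COUP-TF2 test wells and 100% = reporter-only cells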
Target sequence (P24468 whole entry, looked up): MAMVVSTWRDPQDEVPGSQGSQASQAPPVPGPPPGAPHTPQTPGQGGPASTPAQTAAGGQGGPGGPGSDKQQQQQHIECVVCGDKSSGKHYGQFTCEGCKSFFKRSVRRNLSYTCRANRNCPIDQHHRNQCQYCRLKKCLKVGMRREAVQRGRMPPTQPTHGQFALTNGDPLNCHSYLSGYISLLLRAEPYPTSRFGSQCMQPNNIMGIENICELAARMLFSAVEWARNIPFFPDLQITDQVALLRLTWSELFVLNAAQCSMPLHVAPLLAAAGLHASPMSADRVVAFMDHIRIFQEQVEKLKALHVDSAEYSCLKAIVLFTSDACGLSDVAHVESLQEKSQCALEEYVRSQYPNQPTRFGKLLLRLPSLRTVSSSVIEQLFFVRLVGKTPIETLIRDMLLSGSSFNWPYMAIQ
Jurkat NFkB inh = lowers PMA/ionomycin-induced NF-kB signal in Jurkat cells; AID 435003; PMA/ionomycin-induced NF-kB luciferase reporter, luminescence; inhibition, % at 4 µM; hit rate 0.53% among 330,000; in the data active = inhibition above about 50%
TAG inh = triacylglycerol accumulation inhibition; inhibition, % at 12.5 µM; hit rate 0.66% among 230,000; H9c2 cells, Nile Red lipid (TAG) fluorescence; cells loaded with 200 µM oleic acid;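 active = pattern-corrected inhibition of lipid staining of at least 50% with the nuclear-stain viability signal not falling by more than 50%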;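 also: 0% = DMSO wells and 100% = triacsin C control wells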
H9c2 protect = myocardial damage modulation in H9c2 cells; protection from H2O2 cell death, % at 20 µM; hit rate 0.63% among 360,000; H9c2 cardiomyocytes, H2O2 injury protection, ATPLite, 2 h;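 active = compounds giving at least 50% protection of heart cells from peroxide-induced death in the single-dose screen, raw or plate-pattern-corrected value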;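 also: 0% = DMSO wells with peroxide and 100% = DMSO wells without peroxide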
697 NFkB inh = lowers PMA/ionomycin-induced NF-kB signal in 697 B cells | 697 B-cell NF-kB luciferase reporter, 16 h | inhibition, % at 4 µM | hit rate 0.33% among 330,000 | AID 435022; in the data active = inhibition above about 35%
Gli-Sufu antag = blocks Gli-Sufu signaling in a luciferase reporter; Sufu-KO-LIGHT fibroblasts, Gli luciferase reporter luminescence; inhibition, % at 5 µM; AID 588413; hit rate 0.74% among 340,000;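 active = inhibition above about 55%, limit read from the data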;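 also: 0% = DMSO-treated cells and 100% = wells with medium but no cells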
Jurkat NFkB conf = inhibitors of the PMA/ionomycin-induced NF-kB reporter in Jurkat cells, retest; shares compounds with Jurkat NFkB inh; hit rate 27% among 2,700; Jurkat NF-kB luciferase, 16 h; AID 435020; inhibition, % at 4 µM;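 active = inhibition reaching about 45% at 4 µM in either replicate, limit read from the data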;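 also: plate controls were PMA/ionomycin stimulated DMSO wells for no effect and unstimulated DMSO wells for full effect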
The depositor's hits bear a star; x = no result given.

SMILES | COUP-TFII inh | Jurkat NFkB inh | TAG inh | H9c2 protect | 697 NFkB inh | Gli-Sufu antag | Jurkat NFkB conf
COc1cccc(/C=N/Nc2ncnc(Cl)c2N)c1O | -4.3 | 56.0* | x | 3.0 | -85.3 | 79.3* | 12.7
CSc1nc(C)cc(OCC(=O)N/N=C/c2ccccc2O)n1 | 3.1 | 52.2* | 20.1 | 48.4 | -52.2 | 5.3 | 17.5
COc1ccc2oc(=N)c(C(=O)Nc3ccccc3Cl)cc2c1 | -32.0 | -160.1 | x | -11.2 | -196.3 | -93.8 | -92.0
CCOC(=O)c1c2c(n(C)c1C)C(=O)C(=O)c1ccc(Br)cc1-2 | 10.0 | 52.0* | 144.6 | -7.5 | 3.2 | -6.9 | 32.9
Cc1cccc(NC(=O)COc2ccc3c(c2)CCC3)n1 | -42.2 | -42.4 | 10.0 | -3.8 | -3.2 | -3.8 | x
COC(=O)C1=C(C)N(Cc2ccccc2C(F)(F)F)C(=NCc2ccc3c(c2)OCO3)NC1c1ccccc1C(F)(F)F (stereo not drawn) | -11.7 | x | x | x | x | x | x
Cc1cc(NC(=O)COC(=O)c2ccc(S(=O)(=O)N3CCCc4ccccc43)cc2)no1 | -2.7 | 51.5* | 10.0 | -17.5 | -26.0 | 20.0 | 39.1
CN(CCCOC(=O)c1occ2ccccc12)C1CN(Cc2cn(Cc3ccccc3Cl)nn2)S(=O)(=O)C1 (stereo not drawn) | 14.5 | x | x | x | x | x | x
COc1ccc(C(C(=O)NC2CCCCC2)N(C(=O)CCl)c2cccc(Cl)c2)cc1 (stereo not drawn) | -8.1 | x | x | 1.7 | x | x | x
CCN(CC)c1ccc(-c2nn3c(-c4n[nH]c5c4CCC5)nnc3s2)cc1 | 1.2 | 58.3* | 57.2* | -33.6 | -9.0 | 46.2 | 54.0*
COc1ccc(Nc2ncnc3scc(-c4ccc(OC)cc4)c23)cc1 | -16.9 | 51.6* | x | 13.8 | -45.7 | 5.4 | 21.6
CC1CCN(c2ncnc3c2cnn3-c2ccccc2)CC1 | -19.2 | -187.0 | -8.7 | -17.6 | -184.6 | -111.2 | -106.2
Cc1cnc(NC(=O)COc2ccc3c(c2)CCC3)s1 | -32.8 | -151.9 | -3.5 | -12.9 | -12.5 | -115.2 | -87.2
O=C(Cc1cccs1)NC1CCCCN(Cc2ccc(Cl)cc2)C1=O (stereo not drawn) | 14.7 | x | x | x | x | x | x
C=C1C(=O)O[C@@H]2[C@H]1[C@@H](OC(=O)/C(C)=C/C)C/C(C)=C\C(=O)/C=C(\C)[C@@H]2O | 10.0 | 88.1* | 46.6 | -16.7 | -200.5 | 3.7 | 34.5
Cc1cc(-c2ccc(C(C)C)c(S(=O)(=O)N3CCN(c4ccccc4)CC3)c2)on1 | 7.3 | 52.7* | x | -6.4 | -52.7 | 40.5 | 47.1*
O=c1[nH]c(CN2CCN(c3ccc(O)cc3)CC2)nc2scc(-c3ccc(Cl)cc3)c12 | 15.7 | 59.6* | 36.2 | -11.6 | -46.8 | 4.8 | 19.5
Clc1ccc(-n2c(SCc3cccc4ccccc34)nnc2-c2ccccc2)cc1 | 33.8 | x | x | x | x | x | x
CCOC(=O)c1cnc2c(-c3ccccc3)cnn2c1N | -62.5 | -163.5 | 5.0 | -36.1 | -231.8 | -135.8 | -127.8
CC(COc1ccc(Cl)cc1)CN1CCC(C(O)(c2ccccc2)c2ccccc2)CC1 (stereo not drawn) | 3.0 | x | x | x | x | x | x
CCN(CC)C(=O)CN1C(=O)C2CCCCN2C(=O)c2ccccc21 (stereo not drawn) | -1.7 | x | x | x | x | x | x
O=c1[nH]cnc2c1sc1nc(-c3ccccc3)c3c(c12)CCCC3 | -5.5 | -37.3 | -4.1 | 0.6 | -11.3 | 9.1 | x
COc1ccc(CCNC(=O)[C@H](C)N2C(=O)N3CCc4c([nH]c5ccccc45)[C@@]3(C)C2=O)cc1OC | 23.7 | 4.3 | x | -5.3 | 8.4 | -2.1 | x
C[n+]1c(-c2ccccc2)cc2c(=Cc3ccc([N+](=O)[O-])cc3)c3ccccc3n21 | -7.4 | x | -22.2 | -15.0 | x | 21.6 | x
COc1ccc2sc(-c3ccccc3OC)c(-c3ccc(OCCN4CCOCC4)cc3)c2c1 | x | x | -2.0 | -9.3 | -8.3 | -1.6 | x
SMILES | COUP-TFII inh | Jurkat NFkB inh | TAG inh | H9c2 protect | 697 NFkB inh | Gli-Sufu antag | Jurkat NFkB conf
COc1ccc(OC)c2c1C(=O)C(Cl)=C(Cl)C2=O | 20.0 | 60.3* | 83.7 | -14.9 | -111.0 | 16.8 | 67.8*
CC(=O)Nc1c(Br)cc2c(c1Br)C(=O)c1ccccc1-2 | 19.6 | x | -8.1 | 11.0 | x | 1.1 | x
COc1cc(-c2noc(C)c2/C=C/c2ccc(N)cc2)cc(OC)c1OC | -88.2 | 58.4* | 28.5 | 5.9 | -148.7 | 37.7 | 8.0
CN1CC(O)([C@H](Cc2ccccc2)NC(=O)OC(C)(C)C)OCC1C(=O)NCc1cccc2ccccc12 (stereo partly drawn) | 17.1 | x | x | x | x | x | x
Cc1c(C(=O)N/N=C/c2ccc(N(C)C)cc2)[nH]c2ccc(Cl)cc12 | -0.3 | 50.4* | 32.8 | 13.0 | 13.0 | 27.5 | 0.1
CCC(C(=O)Nc1ccccc1N1CCCC1)c1ccccc1F (stereo not drawn) | 17.2 | x | x | x | x | x | x
COc1ccc(C=O)cc1COc1ccc2c(c1)OCO2 | -8.0 | 58.9* | -0.3 | 10.8 | 9.0 | -4.7 | 11.8
CN(C)c1ccc(C2C=C(c3ccc(Cl)cc3OC(F)F)Nc3ncnn32)cc1 (stereo not drawn) | 5.7 | 61.5* | x | -8.9 | 1.9 | -6.8 | 14.9
COc1ccc(-c2c(-c3cc(OC)c(OC)c(OC)c3)noc2C)cn1 | x | 66.0* | 23.0 | -2.2 | -44.6 | 30.4 | 34.4
CCn1c(O)c(/C=C2\C=Nc3ccccc32)sc1=Nc1ccc(C)cc1 | -9.1 | 61.7* | x | -5.8 | -1.3 | -2.2 | 2.4
COC(=O)[C@]12C[C@H](CC(=O)NCc3ccc(OC)c(OC)c3)C(=O)N(Cc3cccc4ccccc34)C1=C[C@H](COCc1ccccc1)O[C@@H]2C | 8.2 | x | x | x | x | x | x
CCOC(=O)c1c(C)[nH]c(C(=O)N/N=C/c2ccc(OC)c(OC)c2)c1C | -16.6 | 55.4* | x | 16.2 | -21.7 | 3.2 | 10.5
Cc1nc(-c2ccccc2)sc1-c1ccn[nH]1 | -57.0 | -185.1 | 2.5 | -14.0 | -200.6 | -138.9 | -117.5
FC(F)(F)c1nnc2c(Sc3ccc(Cl)cc3)nc3ccccc3n12 | -3.5 | 74.2* | 133.2 | -3.4 | 8.3 | 19.9 | 4.5
CCOC(=O)c1oc2ccc(S(=O)(=O)n3nc(-c4ccc(C)cc4)cc3N)cc2c1C | 12.3 | 17.7 | 20.0 | -21.2 | -65.1 | 3.8 | x
C[C@@H]1C=CC(=O)O[C@@H]1c1ccc(Cl)cc1 | 17.8 | 96.0* | x | x | -32.5 | 6.4 | 96.8*
CN[C@H]1C[C@H]2c3[nH]c4c(-c5ccc6c(c5)OCO6)cccc4c3CCN2C[C@H]1[C@H](C)O | -24.0 | x | x | x | x | x | x
C#CCNC(=O)C[C@H]1C[C@@]2(C(=O)OC)C(=C[C@H](C(C)C)O[C@@H]2C2CC2)N(Cc2ccc(Cl)cc2Cl)C1=O | -7.1 | x | x | x | x | x | x
Nc1ncnc2c1ncn2[C@@H]1O[C@H](C(=O)N[C@@H](CCc2ccccc2)C(=O)N2CCN(C(=O)N3CCOCC3)CC2)[C@@H](O)[C@H]1O | -20.6 | x | x | x | x | x | x
COc1nc(OC)nc(N2CCC(C(=O)NCc3cccc(OC)c3OC)CC2)n1 | -28.0 | x | x | x | x | x | x
Cc1ccc(N/C=C/c2onc(C)c2[N+](=O)[O-])cc1 | -56.8 | -221.1 | -4.8 | -9.3 | -243.3 | -115.4 | 7.9
CCOc1ccc(NS(=O)(=O)c2cc(NC(=O)c3ccc(C)cc3)ccc2Cl)cc1 | -3.1 | 52.7* | 19.5 | -8.2 | -147.5 | -8.5 | 34.2
CC(C)(C)Nc1ncnc2c1cnn2-c1ccccc1 | -57.0 | -173.2 | 17.6 | -28.2 | -217.9 | -125.2 | -127.2
